Compound activity: PubChem, National Center for Advancing Translational Sciences (NCATS)
HPGD block: qHTS Assay for Inhibitors of HPGD (15-Hydroxyprostaglandin Dehydrogenase); 15-hydroxyprostaglandin dehydrogenase [NAD(+)] (Homo sapiens), P15428; purified HPGD, NADH fluorescence kinetic, PGE2 substrate; Potency, µM, inactives show top-dose activity change, negative = inhibition, hits mostly inhibitors; 4.3% of 150,000 active; active = well fitted inhibition curve with a large enough effect, not every such curve was filed as active; inconclusive = small, poorly fitted or top-dose-only effect, or another doubt; inactive = no such curve, though single readings can be large or run the other way; also: potency is read from the fitted curve at half-maximal effect; % is scaled to controls: 0 for no effect and ±100 for the full control effect
Target sequence (P15428 whole entry, looked up): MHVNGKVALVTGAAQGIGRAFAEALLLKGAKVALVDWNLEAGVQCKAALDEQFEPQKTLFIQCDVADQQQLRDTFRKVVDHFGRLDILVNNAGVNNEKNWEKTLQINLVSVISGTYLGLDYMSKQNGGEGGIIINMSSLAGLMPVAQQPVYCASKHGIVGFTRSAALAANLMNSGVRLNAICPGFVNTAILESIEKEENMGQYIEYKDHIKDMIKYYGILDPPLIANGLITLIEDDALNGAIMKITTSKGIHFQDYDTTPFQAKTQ
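NADH formation kinetics: reaction with 30 uM PGE2 and 1 mM NAD+ (final), 20 nM enzyme, Tris-HCl pH 8 with Tween 20, after 15 min compound preincubation at room temperature. Fluorescence change, last versus first of five reads.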
Tau fluor counter: Counterscreen qHTS for Inhibitors of Tau Fibril Formation, Fluorescence Polarization. 0.93% of 280,000 active. Potency, µM (doses to about 57.7 µM), for inactives: at the highest dose activity change, negative = decrease. tau K18 P301L Alexa594 fluorescence, heparin fibrillization; also: potency is read from the fitted curve at half-maximal effect; % is scaled to controls: 0 for no effect and ±100 for the full control effect; nearly all actives have a fitted effect of over 55% in size
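Human tau K18 P301L (15 uM unlabeled, 0.24 uM Alexa 594-labeled) in 100 mM sodium acetate pH 7 with 20 uM heparin, 6 hr at 37 C. ThT 30 uM added, 1 hr ambient; Alexa 594 FP and total fluorescence read at 555/632 nm.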
Tau fibril FP: qHTS for Inhibitors of Tau Fibril Formation, Fluorescence Polarization. Potency, µM (highest dose often 57.7 µM), for the others: at the top dose activity, negative = inhibition, most hits filed as inhibitors. 0.39% of 280,000 active. Microtubule-associated protein tau (Homo sapiens), P10636. K18 P301L tau heparin fibrillization, Alexa594 FP, 6 h. AID 1468, 2008; also: potency is read from the fitted curve at half-maximal effect; % is scaled to controls: 0 for no effect and ±100 for the full control effect; nearly all actives have a fitted effect of over 55% in size
Target sequence (P10636 561-689 P618L limits assumed): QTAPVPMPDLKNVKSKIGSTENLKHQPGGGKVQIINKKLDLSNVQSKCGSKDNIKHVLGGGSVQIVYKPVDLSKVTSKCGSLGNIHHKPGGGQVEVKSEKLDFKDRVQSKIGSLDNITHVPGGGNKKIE
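K18 P301L tau (15 uM unlabeled/0.24 uM Alexa 594-labeled, final) + compound + heparin 20 uM final; 100 mM NaOAc pH 7; 6 hr 37 C; ThT 30 uM final added, 1 hr RT; FP ex 555/em 632 nm.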
NPSR antagonist: qHTS Assay for Antagonists of the Neuropeptide S Receptor: cAMP Signal Transduction | Q6W5P4 | Potency, µM (doses to about 38.3 µM), without a hit: at the top dose activity change, negative = inhibition, usual class: inhibitors | CHO-NPSR cells, cAMP TR-FRET, antagonist mode | 1% of 220,000 active; also: potency is read from the fitted curve at half-maximal effect; % is scaled to controls: 0 for no effect and ±100 for the full control effect; nearly all actives have a fitted effect of over 50% in size
Target sequence (Q6W5P4 whole entry, looked up): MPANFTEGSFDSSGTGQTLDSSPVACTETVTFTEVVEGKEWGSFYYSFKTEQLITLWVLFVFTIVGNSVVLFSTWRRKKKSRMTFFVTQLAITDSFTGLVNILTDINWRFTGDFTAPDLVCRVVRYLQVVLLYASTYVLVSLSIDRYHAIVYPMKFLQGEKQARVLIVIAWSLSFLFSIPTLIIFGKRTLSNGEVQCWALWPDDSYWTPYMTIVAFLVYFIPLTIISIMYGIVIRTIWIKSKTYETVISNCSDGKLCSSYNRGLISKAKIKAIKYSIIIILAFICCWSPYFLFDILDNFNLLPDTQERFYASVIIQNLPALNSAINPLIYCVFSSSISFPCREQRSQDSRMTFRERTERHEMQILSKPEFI
ALDH1A1 inh-1: qHTS Assay for Inhibitors of Aldehyde Dehydrogenase 1 (ALDH1A1) | Aldehyde dehydrogenase 1A1 (Homo sapiens), P00352 | Purified ALDH1A1, NADH fluorescence, propionaldehyde substrate | Potency, µM (series often up to 75.3 µM), for the others: at the top dose activity, negative = inhibition, usual class: inhibitors | 7.3% of 220,000 active | AID 1030, 2008; active = well fitted inhibition curve with a large enough effect, not every such curve was filed as active; inconclusive = small, poorly fitted or top-dose-only effect, or another doubt; inactive = no such curve, though single readings can be large or run the other way;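 also: potency is read from the fitted curve at half-maximal effect; plate controls were no enzyme wells and a reference inhibitor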
Tau ThT inhib: qHTS for Inhibitors of Tau Fibril Formation, Thioflavin T Binding; Microtubule-associated protein tau (Homo sapiens), P10636; 2.1% of 270,000 active; recombinant tau K18 P301L (four-repeat tau fragment), heparin-induced fibrillization, ThT fluorescence; Potency, µM (doses to about 57.4 µM), for inactives: top-dose activity, negative = inhibition, hits mostly inhibitors; also: potency is read from the fitted curve at half-maximal effect; % is scaled to controls: 0 for no effect and ±100 for the full control effect; nearly all actives have a fitted effect of over 55% in size
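K18 P301L tau (15 uM + 0.24 uM Alexa 594-tagged), heparin 20 uM, NaOAc pH 7, 6 h 37 C; ThT 30 uM, 1 h RT, ex 450/em 510 nm.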
HPGD inh conf: Confirmation qHTS Assay for Inhibitors of HPGD (15-Hydroxyprostaglandin Dehydrogenase). AID 2429, 2010. 90% of 90 active. recombinant HPGD, NADH fluorescence, PGE2 substrate. Potency, µM (series often up to 57.1 µM), inactives show top-dose activity change, negative = inhibition, actives largely listed as inhibitors. shares compounds with HPGD block; calls by dose curve
ALDH1A1 inh-2: Inhibitors of Aldehyde Dehydrogenase 1 (ALDH1A1): Followup Confirmation and Counterscreen; shares compounds with ALDH1A1 inh-1; purified ALDH1A1, NADH fluorescence, propionaldehyde/NAD+; Potency, µM (doses to about 57.1 µM), for the others: at the top dose activity change, negative = inhibition, hits mostly inhibitors; 90% of 90 active; calls by dose curve
The depositor's hits bear a star; ? = inconclusive; / = no result given; [ ] = remark or other dose. Shown are actives, neighbours in structure and some others; about 9.5% of the full set was active somewhere. Unless noted, calls follow the shape of the dose curve; as a rule, active = well fitted curve in the direction sought with a large enough effect; inconclusive = small, poorly fitted or top-dose-only effect, or another doubt; inactive = no such curve, though single readings can be large; an effect the other way counts as inactive or inconclusive.

SMILES	HPGD block	Tau fluor counter	Tau fibril FP	NPSR antagonist	ALDH1A1 inh-1	Tau ThT inhib	ALDH1A1 inh-2	others
COC(=O)c1ccc(NC(=O)COc2ccc([N+](=O)[O-])cc2)cc1	/	-12.7%	4.0%	8.2%	/	/	/
Cc1ccc(C2C(C#N)=C(N)OC3=C2C(=O)CC(C)(C)C3)s1 (centres undefined)	/	-6.5%	-7.2%	-0.8%	/	/	/
COc1ccc(OC)c(-n2nnnc2SCC(=O)Nc2ccc3c(c2)OCCO3)c1	/	-17.6%	3.0%	10.3%[46.1 µM]	0.0631µM*	4.4%	0.1µM*
NCCc1nc(-c2nc(C(=O)O)cs2)cs1	-6.4%	/	/	/	8.0%[13.5 µM]	/	/
Cc1cc(C(F)(F)F)nn1CC(=O)Nc1cccnc1	-16.4%	1.0%	-1.9%	-6.7%[46.1 µM]	11.1%	-6.1%	/
COc1ccc(CCNC(=O)CSc2ccc(-c3ccncc3)nn2)cc1	/	-2.6%	-0.3%	-1.9%	-3.7%	-0.1%	/
COC(=O)c1sccc1NC(=O)CSc1nnnn1-c1ccccc1C	?	-14.4%	-12.1%	?	0.562µM*	-4.3%	0.794µM*
CCOC(=O)c1c(-c2ccc(C)s2)csc1NC(=O)c1ccco1	?	-1.4%	-14.3%	7.94µM*	-4.8%	-7.5%	/
COc1ccccc1-n1nnnc1SCC(=O)Nc1cc(C)on1	-7.5%	-1.6%	0.6%	-2.0%[46.1 µM]	0.708µM*	-2.8%	0.891µM*
CN(C)C(=O)c1c(NC(=O)c2ccco2)sc2c1CCCCC2	-15.9%	-6.5%	-3.5%	5.7%	?	-16.7%	/
Cc1ccc(OCc2nnc(NC(=O)c3ccco3)s2)cc1	-8.8%	-8.4%	4.5%	-6.9%[46.1 µM]	2.1%	-9.7%	/
COc1c(Br)cc(Br)cc1/C=C1/C(=O)N=C(N)N1C	/	-6.5%	2.2%	8.5%	11.5%	-10.5%	/
COc1ccc(-n2c(Cc3cccn3C)nnc2SCC(=O)N2CCCc3ccccc32)cc1	-8.7%	1.7%	-1.1%	?	?	-12.1%	/
O=C(CSc1nnc(Cc2ccccc2)n1-c1cccc(Cl)c1)N1CCOCC1	-1.1%	-6.5%	-5.0%	-20.5%[46.1 µM]	0.1%	-10.4%	/
CC[C@H](C)[C@H](NC(=O)OCC1c2ccccc2-c2ccccc21)C(=O)O	-2.6%	0.8%	-3.5%	/	0.447µM*	-10.3%	1µM*
CC1=C(C(=O)OCC(C)C)C(c2cccs2)NC(=S)N1 (centres undefined)	/	-2.6%	-10.4%	4.8%[46.1 µM]	0.126µM*	12.7%	0.251µM*
COc1ccc(N2CCN(C(CNS(=O)(=O)c3cc(F)ccc3F)c3cccnc3)CC2)cc1 (centres undefined)	-4.5%	-25.1%	-0.4%	?	2.3%	?	/
CC1(C)CC(=O)CC(C2(O)C(=O)N(Cc3ccccc3)c3ccccc32)O1 (centres undefined)	-23.1%	-0.9%	6.9%	-1.4%	0.0631µM*	-0.3%	0.316µM*
COc1ccc(-c2cc(=O)c3c(O)c(OC)c(OC)c(OC)c3o2)cc1	-11.5%	-11.5%	-16.5%	/	0.112µM*	-13.4%	0.631µM*
COc1ccccc1NC(=O)CN1CCN(CC(=O)Nc2ccc3c(c2)OCCO3)CC1	-2.3%	-10.0%	-4.5%	-9.4%[46.1 µM]	3.55µM*	-10.1%	3.16µM*
CCOC(=O)N1CCN(C(=O)c2ccc3c(=O)n(-c4ccc(OC)cc4OC)c(=S)[nH]c3c2)CC1	-10.5%	4.9%	-5.2%	7.6%[46.1 µM]	-7.9%	5.0%	/
Cc1cccc(NC(=O)C2C(c3ccccc3)C2(Cl)Cl)c1 (centres undefined)	/	-27.0%	-9.5%	50.2%	25.1µM*	-6.9%	/
COc1cccc(O)c1O	15.8µM*	11.2µM*[quencher]	25.1µM*	/	0.447µM*	14.1µM*	1.58µM*
O=C(N[C@@H](Cc1ccccc1)C(=O)CCl)OCc1ccccc1	11.2µM*	4.6%	13.9%	?	0.355µM*	5.0%	0.251µM*
CN(C)CCCN1C(=O)C(=O)/C(=C(/O)c2ccncc2)C1c1cccnc1 (centres undefined)	-12.2%	1.1%	-2.3%	9.6%[46.1 µM]	-2.5%	-1.0%	/
SMILES	HPGD block	Tau fluor counter	Tau fibril FP	NPSR antagonist	ALDH1A1 inh-1	Tau ThT inhib	ALDH1A1 inh-2	others
Cc1cc(NC(=O)c2noc3c2CCc2ccccc2-3)no1	-9.6%	12.1%	-0.7%	-5.3%[46.1 µM]	4.3%	0.7%	/
COc1ccc(CNC(=O)C(c2ccco2)N(Cc2cccs2)C(=O)Cc2cccs2)cc1 (centres undefined)	-24.0%	-10.0%	-5.6%	-21.0%[46.1 µM]	0.631µM*	-12.0%	1.26µM*
Cc1cc(=O)oc2cc(OCC(=O)Nc3ccc(O)c(C(=O)O)c3)ccc12	/	-14.3%	-15.5%	/	/	?	/
CCOC(=O)CCC(=O)NCc1ccc2c(c1)cc(C)n2C	?	-0.6%	-2.3%	-7.9%[46.1 µM]	-7.4%	-2.8%	/
CC(C)(C)NC(=O)c1cc(C(C)(C)C)c(O)c(C(C)(C)C)c1	-5.9%	6.7%	-2.9%	-14.9%	9.7%	3.7%	/
Cc1ccccc1C(=O)Nc1ccc2nc(SCC(=O)N3CCc4ccccc43)sc2c1	/	-12.0%	?	/	/	?	/
O=C(C1CCN(S(=O)(=O)N2CCC3(CC2)OCCO3)CC1)N1CCOCC1	-3.3%	2.3%	4.0%	0.6%[46.1 µM]	4.0%	-2.3%	/
COc1ccccc1CN(CC(=O)NCc1ccc2c(c1)OCO2)C(=O)c1ccc2c(c1)OCCO2	-1.5%	-8.0%	3.4%	-6.9%	0.0794µM*	-8.0%	0.0447µM*
COCCNC(=O)C1CCC(Cn2c(=S)[nH]c3ccccc3c2=O)CC1 (centres undefined)	1.78µM*	0.4%	-0.1%	-16.7%[46.1 µM]	-5.8%	6.9%	/	HPGD inh conf=1.12µM*
Cc1ccc(NCCC(=O)c2cccc([N+](=O)[O-])c2)c(C)c1	-19.0%	15.8µM*[quencher]	?	-20.9%[46.1 µM]	0.126µM*	?	0.398µM*
